Measurements taken from PubChem BioAssay AID624504 (Sanford-Burnham Center for Chemical Genomics, 2012).
The whole screen tested about 5,000 compounds, of which about 3,900 (78%) were called active. The set was probably picked from earlier hits. A selection follows. Unmarked numbers belong to inactive results. Cut-off read from the data, not from the text of the source: active = inhibition above about 22%; inactive = the rest.

Assay: fluorescence retest of MPTP screen hits in isolated mitochondria, single concentration (AID 624504);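 note: 0% = DMSO vehicle and 100% = positive control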
Details: membrane potential, Rhodamine 123 fluorescence, at 10 µM, stronger effect = higher value

Row | Compound | inhibition
1 | O=C(/C=C(O)/C=C/c1ccc(O)cc1)/C=C/c1ccc(O)cc1 | 70.7% (active)
2 | CCCc1nc2scc(-c3ccc(C)cc3)c2c(=O)n1N | 20.9% (active)
3 | N=c1n(Cc2ccc(Cl)cc2)c2ccccc2n1CC(O)c1ccco1 (stereo not drawn) | 4.39%
4 | O=C(c1ccncc1)N1CCN(S(=O)(=O)c2cc(C(F)(F)F)cc(C(F)(F)F)c2)CC1 | 99.7% (active)
5 | CCCc1cc(=S)n2c([nH]c3ccccc32)c1C#N | 80.9% (active)
6 | O=C(Nc1cccc(F)c1)c1coc(=O)c(Br)c1 | 77.9% (active)
7 | O=C(/C=C/c1ccc(F)cc1)Nc1cccc(S(=O)(=O)Nc2cccc(C(F)(F)F)c2)c1 | 69.5% (active)
8 | Cc1cc(NC(=O)Nc2ccc(Cl)cc2)n(-c2ccccc2)n1 | 76.2% (active)
9 | O=C(Nc1nc2c(F)cc(F)cc2s1)C1COc2ccccc2O1 (stereo not drawn) | 76.6% (active)
10 | O=C(Nc1nnc(SCc2c(Cl)cccc2Cl)s1)c1cccc([N+](=O)[O-])c1 | 82.1% (active)
11 | Cc1ccc(NC(=O)Nc2cc(-c3ccccc3)nn2C)cc1Cl | 69.1% (active)
12 | N#CCCN(C(=S)Nc1ccc(Cl)c(Cl)c1)C1CCCCC1 | 91.7% (active)
13 | CC(=N\NC(=O)c1cc(Br)ccc1O)/C(=N/O)C(=O)Nc1ccccc1 | 78.4% (active)
14 | Cc1cc(C)cc(OCC(=O)Nc2nc3ccc([N+](=O)[O-])cc3s2)c1 | 62.3% (active)
15 | S=C(NCc1ccc(Cl)cc1)NC12CC3CC(CC(C3)C1)C2 | 83.4% (active)
16 | Cc1ccc(C)c(S(=O)(=O)N2CCN(c3ncnc4sccc34)CC2)c1 | 104% (active)
17 | Cc1c(NC(=S)NCc2ccc(F)cc2)cccc1[N+](=O)[O-] | 78.8% (active)
18 | Cc1ccc(NC(=O)CN(C)CC(=O)Nc2cccc(F)c2)cc1[N+](=O)[O-] | 100% (active)
19 | CN(Cc1cccnc1)C(=O)c1cc(COc2ccc3ncccc3c2)on1 | 73% (active)
20 | COc1ccc(Br)cc1C(=O)NC(=S)Nc1cc(-c2nc3ccccc3[nH]2)ccc1C | 51% (active)
21 | Cc1nc2nc(SCC(=O)Nc3cccc(F)c3)[nH]c2cc1Br | 81.1% (active)
22 | CCCCOC(=O)CNc1nnc(SCC(=O)OCC)[nH]c1=O | -7.97%
23 | CCN1CCC(O)(/C=C/c2ccc(C)cc2)C(C(=O)/C=C/c2ccc(C)cc2)C1 (stereo not drawn) | -14.1%
24 | O=C(Cc1ccsc1)N1CCN(S(=O)(=O)c2cc(C(F)(F)F)cc(C(F)(F)F)c2)CC1 | 86.7% (active)

Row | Compound | inhibition
25 | C=CCSc1nsc(NC(=O)Nc2cccc(C(C)=O)c2)n1 | 84.6% (active)
26 | O=C(CC(O)(C(F)(F)F)C(F)(F)F)Nc1ccc(Cl)c(Cl)c1 | 84.9% (active)
27 | CCOC(=O)c1c(NC(=O)CSc2cn(CC)c3ccccc23)sc2c1CCC2 | -4.21%
28 | Cc1ccc(-c2nc(COC(=O)c3c(C)noc3C)cs2)cc1 | 23.4% (active)
29 | CC1=C/C(=N\OS(=O)(=O)c2ccccc2)C=CC1=O | 92.7% (active)
30 | O=C(Nc1nnc(S(=O)(=O)N2CCCCCC2)s1)c1cccc(Br)c1 | 99.7% (active)
31 | Cc1nn(Cc2ccccc2)c2c1C(c1ccccc1)C(C#N)=C(N)O2 (stereo not drawn) | -0.3%
32 | N#C/C(=C(/O)Cc1cccc2ccccc12)c1nc2ccccc2s1 | 69.1% (active)
33 | O=C(NCCNc1ccc([N+](=O)[O-])cc1)c1cccc2c(Br)cccc12 | 84.9% (active)
34 | O=C(CSc1nc2ccc([N+](=O)[O-])cc2[nH]1)c1ccc(Cl)cc1 | 76.5% (active)
35 | c1ccc2c(CSCc3nc4ccccc4[nH]3)cccc2c1 | 55.6% (active)
36 | CCCCCc1c(Cc2ccccc2)ncn1CCc1ccccc1OC | 106% (active)
37 | O=C1CCCN1CCCNC(=S)Nc1ccc(F)c(Cl)c1 | 90.3% (active)
38 | COc1cc(C(=O)Nc2oc(-c3ccccc3)c(-c3ccccc3)c2C#N)cc(OC)c1OC | 63% (active)
39 | O=C(Nc1ccccc1)Nc1nnc(COc2ccccc2F)s1 | 60.4% (active)
40 | Cc1c(C(=O)OC(C)C)sc(NC(=O)c2cccnc2)c1C#N | 82.8% (active)
41 | O=C(/C(=C/c1cccc(Cl)c1)c1nc2ccccc2[nH]1)c1ccccc1 | 77.4% (active)
42 | S=C(Nc1ccccc1)Nc1ccc2ccccc2c1 | 89.2% (active)
43 | O=C(Cc1ccc(Cl)c(Cl)c1)Nc1ccc(SC(F)F)cc1 | 73.8% (active)
44 | Cc1cc(C)c(NC(=O)C[N+](C)(C)CC(O)COc2cccc3ccccc23)c(C)c1 (stereo not drawn) | -17%
45 | Cn1nccc1C(=O)NC1CCCc2c1cnn2-c1ccccc1F (stereo not drawn) | 96.6% (active)
46 | Cc1cccc(-c2nc3ccc(C(=O)NCCN4CCN(C)CC4)cc3nc2-c2cccc(C)c2)c1 | -16.4%
47 | CCC(C)(C)c1ccc(Oc2ccc(NC(=O)COC(=O)C3=COCCO3)cc2)cc1 | 55.3% (active)
48 | Cc1ccc(CC(=O)Nc2ccc(OC(F)F)c(Cl)c2)cc1C | 89.8% (active)

Row | Compound | inhibition
49 | CC(NC(=S)Nc1ccccc1)C1COc2ccccc2O1 (stereo not drawn) | 87% (active)
50 | N/C(=N\OC(=O)Nc1ccc(Cl)c(Cl)c1)c1ncc(C(F)(F)F)cc1Cl | 118% (active)
51 | CC1(C)CC(=O)c2sc(N)nc2C1 | 1.93%
52 | CC(C)c1ccc(NC(=S)NC2CC3C=CC2C3)cc1 (stereo not drawn) | 91% (active)
53 | O=C(C/C(=N\NC(=O)c1ccccc1Br)C(F)(F)F)c1cccs1 | 82.3% (active)
54 | Brc1ccc(CSc2ccc(-c3ccco3)nn2)cc1 | -1.72%
55 | CC(NC(=S)Nc1ccc(OC(F)F)cc1)c1ccc(F)cc1 (stereo not drawn) | 93.7% (active)
56 | Fc1ccccc1CNC(=S)Nc1ccc(Cl)cc1 | 90.7% (active)
57 | C[C@@H](CN1CCC[C@H]1CN1C(N)=NC[C@@H]1Cc1ccccc1)N1C[C@@H](Cc2ccccc2)N(CCCC2CCCC2)C1=N | 7.61%
58 | CCCOc1ccc(C(=O)C(CCC(CNCC)C(=O)c2ccc(OCCC)cc2)CNCC)cc1 (stereo not drawn) | -13.8%
59 | Cc1nc2c(OCc3ccc(Cl)cc3Cl)cccn2c1N(C)CC1CC1 | 105% (active)
60 | CN1CCC[C@@H]1CCO[C@](C)(c1ccccc1)c1ccc(Cl)cc1 | -12.2%
61 | Cc1ccc2c(c1)C1CN(C)CCC1N2S(=O)(=O)c1ccc(Oc2ccc([N+](=O)[O-])cc2)cc1 (stereo not drawn) | -16.2%
62 | S=C(Nc1cccc(Cl)c1)Nc1ccc2c(c1)OCCO2 | 100% (active)
63 | CCCCc1nc(NCCN)c(C#N)c2c1CSC(C)(C)C2 | -9.33%
64 | CCCc1ccc(-c2c(C)sc(NC(=O)c3ccnn3C)c2C#N)cc1 | 90.5% (active)
65 | Cc1nc2ccccc2cc1OCc1ccc(F)cc1 | 100% (active)
66 | COc1cc(NC(=O)c2cncc(-c3ccc(C#N)cc3)c2)cc(C(=O)Nc2cccc(C(F)(F)F)c2)c1 | 58.3% (active)
67 | Cc1cc(OCCCC(=O)NCCN2C(=O)S/C(=C\c3cccnc3)C2=O)ccc1Cl | 68.6% (active)
68 | CN(C(=O)Nc1ccc(Cl)cc1)n1cnc2ccccc2c1=O | 89.2% (active)
69 | Cc1ccc(-c2noc(CCC(=O)Nc3ccccc3N3CCN(C)CC3)n2)cc1 | -2.79%
70 | S=C(NCCc1ccccc1)NCc1ccccc1Cl | 67.2% (active)
71 | COc1cccc(CNc2nc(NCc3cccs3)nc3ccsc23)c1 | 102% (active)
72 | O=C(NCCc1ccc2c(c1)OCCO2)c1cc2ccccc2o1 | 51.1% (active)

Row | Compound | inhibition
73 | c1ccc2c(c1)CSc1sccc1C2=C1CCNCC1 | -11.2%
74 | Cc1nc2c(OCc3cccc(Cl)c3)cccn2c1N(C)CC1CC1 | 107% (active)
75 | O=C(NNC(=O)c1csc(-c2cccnc2)n1)Nc1ccc(Cl)cc1 | 68.5% (active)
76 | Cn1nc(C(F)(F)F)c(C(=O)Nc2cccc(C(F)(F)F)c2)c1SCc1ccc(Cl)cc1 | 63.4% (active)
77 | O=C(c1ccc(Cl)cc1)c1ccc(OCC(O)CN2CCCCC2)cc1 (stereo not drawn) | -2.35%
78 | Cc1cc2ncn(CCCCOc3ccccc3)c2cc1C | 36.7% (active)
79 | C/C(=N\NC(=O)c1ccc(C)cc1)C1C(=O)c2ccccc2C1=O | 58% (active)
80 | FC(F)Oc1ccccc1NC(=S)Nc1cccc(Cl)c1Cl | 44.5% (active)
81 | COc1ccc(CNc2ncnc3ccccc23)cc1 | 71.8% (active)
82 | Cc1cc(C(=O)CSc2nc(N)cc(=O)[nH]2)c(C)n1Cc1ccco1 | 46.4% (active)
83 | Cc1csc(NC(=S)Nc2cccc(Cl)c2)n1 | 73.4% (active)
84 | O=C(Nc1nnc(SCc2ccc(Cl)cc2Cl)s1)C1COc2ccccc2O1 (stereo not drawn) | 72.7% (active)
85 | CC(C)S(=O)(=O)c1csc(NC(=O)Nc2ccc(Cl)cc2)c1Cl | 90.1% (active)
86 | CCOC(=O)c1ccc(NC(=O)Cn2cnc3cc(C)c(C)cc32)cc1 | 88.8% (active)
87 | Cc1cccc(NC(=S)Nc2ccc(Br)cc2)c1 | 102% (active)
88 | COc1ccc(CCNc2cc(N3CCN(C(=O)c4ccccc4OC)CC3)ccc2[N+](=O)[O-])cc1OC | 47.7% (active)
89 | O=C(NCCOc1ccccc1F)Nc1ccc(Br)cc1 | 71.7% (active)
90 | CC(=O)c1c(C)[nH]c(C(=O)COC(=O)c2cccc(S(=O)(=O)N(C)c3ccccc3)c2)c1C | 90.1% (active)
91 | CC(C)c1ccccc1OCC(O)CN(CC(O)COc1cccc2ccccc12)C(C)C (stereo not drawn) | 4.85%
92 | CCC(C)N1C(=O)S/C(=C/c2ccc(Sc3nc4ccccc4[nH]3)o2)C1=O (stereo not drawn) | 91.4% (active)
93 | Cc1onc(-c2ccccc2)c1C(=O)NNC(=S)NC(=O)c1ccc(F)cc1 | 2.46%
